The whole screen tested about 5,500 compounds, of which about 2,000 (36%) were called active. Another 18% or so got no clear call; they are omitted. Cut-off read from the data, not from the text of the source: active = normalized growth mostly below about 0.91 (no sharp cut-off); inconclusive = no clear call, values can overlap the other calls; inactive = mostly above about 0.92. Some of the results follow.
Test: chemical genetic growth profiling, strain panel (AID 1159580);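 note: tested at 20 µM; growth read once vehicle control cultures reached saturation at 30 °C; 1 = growth at the plate median or of vehicle wells; lower values mean less growth of the strain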
Conditions: growth OD

Measured: normalized growth

CC(=O)Nc1ccc(O)cc1
active: S. cerevisiae deletion strains, locus YKL068W, hits give low values 0.936 | S. cerevisiae deletion strains, locus YNL298W, strain CLA4, hits give low values 0.897 | S. cerevisiae deletion strains, locus YPR141C, strain kar3, hits give low values 0.911
inactive: S. cerevisiae deletion strains, locus YJR075W, strain HOC1, hits give low values 1.06 | S. cerevisiae deletion strains, locus YKL009W, strain mrt4, hits give low values 0.952 | S. cerevisiae deletion strains, locus YKL085W, strain MDH1 (second series), hits give low values 0.943 | S. cerevisiae deletion strains, locus YKL085W, strain MDH1, hits give low values 0.943 | S. cerevisiae deletion strains, locus YKL160W, strain elf1, hits give low values 1.01 | S. cerevisiae deletion strains, locus YKR001C, strain vps1, hits give low values 0.982 | S. cerevisiae deletion strains, locus YKR026C, strain gcn3, hits give low values 1.02 | S. cerevisiae deletion strains, locus YKR091W, strain srl3, hits give low values 1.01 | S. cerevisiae deletion strains, locus YLL001W, strain dnm1, hits give low values 0.998 | S. cerevisiae deletion strains, locus YLL026W, hits give low values 1.02 | S. cerevisiae deletion strains, locus YLL041C, strain sdh2, hits give low values 1.01 | S. cerevisiae deletion strains, locus YLR027C, strain aat2, hits give low values 1.01 | S. cerevisiae deletion strains, locus YLR039C, strain RIC1, hits give low values 0.742 | S. cerevisiae deletion strains, locus YLR058C, strain SHM2, hits give low values 0.984 | S. cerevisiae deletion strains, locus YLR102C, strain apc9, hits give low values 0.986 | S. cerevisiae deletion strains, locus YLR113W, strain HOG1, hits give low values 0.974 | S. cerevisiae deletion strains, locus YLR221C, strain rsa3, hits give low values 0.989 | S. cerevisiae deletion strains, locus YLR258W, strain gsy2, hits give low values 1.02 | S. cerevisiae deletion strains, locus YLR262C, strain YPT6 (second series), hits give low values 1.04 | S. cerevisiae deletion strains, locus YLR262C, strain YPT6, hits give low values 0.772 | S. cerevisiae deletion strains, locus YLR268W, strain sec22, hits give low values 0.978 | S. cerevisiae deletion strains, locus YLR320W, strain mms22, hits give low values 1.01 | S. cerevisiae deletion strains, locus YLR330W, strain CHS5, hits give low values 0.986 | S. cerevisiae deletion strains, locus YLR342W, strain FKS1 (second series), hits give low values 1.05 | S. cerevisiae deletion strains, locus YLR342W, strain FKS1, hits give low values 1.03 | S. cerevisiae deletion strains, locus YLR357W, strain rsc2, hits give low values 1.02 | S. cerevisiae deletion strains, locus YLR370C, strain arc18, hits give low values 1.01 | S. cerevisiae deletion strains, locus YLR371W, strain rom2, hits give low values 0.999 | S. cerevisiae deletion strains, locus YLR384C, strain iki3, hits give low values 1.01 | S. cerevisiae deletion strains, locus YLR418C, strain cdc73, hits give low values 1.08 | S. cerevisiae deletion strains, locus YML016C, strain PPZ1, hits give low values 0.975 | S. cerevisiae deletion strains, locus YML032C, strain rad52, hits give low values 0.971 | S. cerevisiae deletion strains, locus YML120C, strain ndi1, hits give low values 1.02 | S. cerevisiae deletion strains, locus YML124C, strain tub3, hits give low values 0.972 | S. cerevisiae deletion strains, locus YMR058W, strain fet3, hits give low values 1.03 | S. cerevisiae deletion strains, locus YMR078C, strain ctf18, hits give low values 0.986 | S. cerevisiae deletion strains, locus YMR125W, strain sto1, hits give low values 1.01 | S. cerevisiae deletion strains, locus YMR129W, hits give low values 1.01 | S. cerevisiae deletion strains, locus YMR205C, strain PFK2, hits give low values 1.02 | S. cerevisiae deletion strains, locus YMR223W, strain ubp8, hits give low values 0.98 | S. cerevisiae deletion strains, locus YMR231W, strain pep5, hits give low values 1.03 | S. cerevisiae deletion strains, locus YMR307W, strain GAS1, hits give low values 0.876 | S. cerevisiae deletion strains, locus YNL067W, strain RPL9B, hits give low values 1.04 | S. cerevisiae deletion strains, locus YNL071W, strain lat1, hits give low values 1.02 | S. cerevisiae deletion strains, locus YNL153C, strain GIM3, hits give low values 0.998 | S. cerevisiae deletion strains, locus YNL183C, strain NPR1, hits give low values 0.955 | S. cerevisiae deletion strains, locus YNL209W, strain ssb2, hits give low values 1.02 | S. cerevisiae deletion strains, locus YNL233W, strain BNI4, hits give low values 1.03 | S. cerevisiae deletion strains, locus YNL248C, strain rpa49, hits give low values 0.998 | S. cerevisiae deletion strains, locus YNL250W, strain rad50, hits give low values 0.937 | S. cerevisiae deletion strains, locus YNL271C, strain bni1, hits give low values 0.936 | S. cerevisiae deletion strains, locus YNL307C, strain MCK1, hits give low values 1.01 | S. cerevisiae deletion strains, locus YNL322C, strain KRE1 (second series), hits give low values 1.02 | S. cerevisiae deletion strains, locus YNR049C, strain mso1, hits give low values 1.03 | S. cerevisiae deletion strains, locus YNR052C, strain pop2, hits give low values 0.974 | S. cerevisiae deletion strains, locus YOL006C, strain TOP1, hits give low values 1.14 | S. cerevisiae deletion strains, locus YOL012C, strain htz1 0.778 | S. cerevisiae deletion strains, locus YOL147C, strain pex11, hits give low values 0.98 | S. cerevisiae deletion strains, locus YOR001W, strain rrp6, hits give low values 1.01 | S. cerevisiae deletion strains, locus YOR061W, strain CKA2, hits give low values 0.972 | S. cerevisiae deletion strains, locus YOR069W, strain VPS5, hits give low values 0.984 | S. cerevisiae deletion strains, locus YOR070C, strain gyp1, hits give low values 1.01 | S. cerevisiae deletion strains, locus YOR080W, strain dia2, hits give low values 1.03 | S. cerevisiae deletion strains, locus YOR083W, strain WHI5, hits give low values 0.988 | S. cerevisiae deletion strains, locus YOR106W, strain vam3, hits give low values 1.01 | S. cerevisiae deletion strains, locus YOR136W, strain idh2, hits give low values 1.01 | S. cerevisiae deletion strains, locus YOR144C, strain elg1, hits give low values 0.968 | S. cerevisiae deletion strains, locus YOR184W, strain ser1, hits give low values 0.998 | S. cerevisiae deletion strains, locus YOR231W, strain MKK1, hits give low values 0.997 | S. cerevisiae deletion strains, locus YOR265W, strain rbl2, hits give low values 1.02 | S. cerevisiae deletion strains, locus YOR270C, strain vph1, hits give low values 1.02 | S. cerevisiae deletion strains, locus YOR290C, strain snf2, hits give low values 1 | S. cerevisiae deletion strains, locus YOR316C, strain cot1, hits give low values 0.982 | S. cerevisiae deletion strains, locus YPL051W, strain arl3, hits give low values 1.01 | S. cerevisiae deletion strains, locus YPL055C, strain LGE1, hits give low values 1 | S. cerevisiae deletion strains, locus YPL078C, strain atp4, hits give low values 1.01 | S. cerevisiae deletion strains, locus YPL106C, strain sse1, hits give low values 1.02 | S. cerevisiae deletion strains, locus YPL240C, strain hsp82, hits give low values 1.02 | S. cerevisiae deletion strains, locus YPL241C, strain CIN2, hits give low values 0.981 | S. cerevisiae deletion strains, locus YPL256C, strain CLN2, hits give low values 0.982 | S. cerevisiae deletion strains, locus YPR119W, strain clb2, hits give low values 0.973 | S. cerevisiae deletion strains, locus YPR163C, strain tif3, hits give low values 0.992 | S. cerevisiae deletion strains, locus YPR167C, strain met16, hits give low values 0.972 | S. cerevisiae deletion strains, strain wtn01, hits give low values 0.967 | S. cerevisiae strains, strain wild type, hits give low values 0.953

Source: PubChem BioAssay AID1159580 (chemical genetic matrix, 2015)
